# Screening results deposited in PubChem by National Center for Advancing Translational Sciences (NCATS).
# Sfp PPTase inh – blocks B. subtilis Sfp PPTase activity; Q9F4F7; Biochemical Sfp PPTase activity, qHTS; Potency, µM, inactives show largest response in the series, negative = inhibition, usual class: inhibitors; hit rate 3.5% among 310,000;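 further: the enzyme is Sfp with the accession as filed and its product quenches rhodamine fluorescence; 0% = enzyme reaction without inhibitor and -100% = no enzyme wells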
#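 Step 1, compound plus 15 nM Sfp-PPTase, 15 min, room temperature. Step 2, add rhodamine-CoA (5 uM) and BHQ-2-YbbR (12.5 uM). Step 3, read 525/598 nm fluorescence at 0 and 30 min.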
# PINK1 expr mod – PINK1 expression modulation; PINK1 immunofluorescence, high-content cytometry, 24 h; Potency, µM (series often up to 76.6 µM), without a hit: at the highest dose activation (PINK1 increase), hits mostly activators; hit rate 0.2% among 410,000; active means well fitted activation curve with a large enough effect; inconclusive means small, poorly fitted or top-dose-only effect; cell line not stated here; further: % of control where 0% means no effect; nearly all actives have a fitted effect of over 65% in size
#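 Stable cell line, 250 cells/well, 12 h attachment; compounds pinned at 5 concentrations, 24 h; CCCP control. Fixed with nuclear dye, primary antibodies 12 h at 10 degrees C, secondary plus cell stain; laser-scanning cytometer read.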
# RORg inh – ROR gamma (mouse) transcription inhibition | P51450 | Drosophila S2 Gal4-RORgamma UAS-luciferase reporter, 20 h | Potency, µM (highest dose often 53.6 µM), without a hit: top-dose activity change, negative = inhibition, actives largely listed as inhibitors | hit rate 5.4% among 310,000 | AID 2551; further: on the % scale 0 is the no-effect control and ±100 the full control effect; nearly all actives have a fitted effect of over 60% in size
# Target sequence (P51450 whole entry, looked up, the tested form may be a part): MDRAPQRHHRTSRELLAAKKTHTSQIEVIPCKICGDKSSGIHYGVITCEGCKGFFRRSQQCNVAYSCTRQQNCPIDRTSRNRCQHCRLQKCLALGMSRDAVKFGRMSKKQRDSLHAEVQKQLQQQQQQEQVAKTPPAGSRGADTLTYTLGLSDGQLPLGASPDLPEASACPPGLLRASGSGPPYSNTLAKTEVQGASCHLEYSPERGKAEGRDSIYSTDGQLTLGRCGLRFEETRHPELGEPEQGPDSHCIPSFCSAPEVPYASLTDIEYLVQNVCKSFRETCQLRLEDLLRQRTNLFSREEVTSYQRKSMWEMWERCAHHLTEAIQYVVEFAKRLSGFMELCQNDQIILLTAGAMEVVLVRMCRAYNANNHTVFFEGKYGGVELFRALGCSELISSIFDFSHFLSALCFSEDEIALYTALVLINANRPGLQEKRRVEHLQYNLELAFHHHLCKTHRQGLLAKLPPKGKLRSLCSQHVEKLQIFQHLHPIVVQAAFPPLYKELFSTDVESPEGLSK
#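 In this cell-based reporter format, copper sulfate (700 uM final) drives Gal4–ROR gamma fusion expression from a metallothionein promoter in Drosophila Schneider cells; compounds preincubated 1 hr, reporter read after 20 hr at ambient temperature.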
# ClpP mod – qHTS Assay for Activators of ClpP. AID 651965, 2013. hit rate 1.9% among 340,000. purified B. subtilis ClpP, FRET peptide cleavage, 20 min. Potency, µM (top dose mostly 57.5 µM), for inactives: top-dose activity change, negative = active. ATP-dependent Clp protease proteolytic subunit (Bacillus subtilis (strain 168)), P80244; active means well fitted falling curve with a large enough effect; inconclusive means small, poorly fitted or top-dose-only effect; inactive means no such curve, though single readings can be large or run the other way; further: the source files actives as falling curves though it sought activators and does not explain the sign; nearly all actives have a fitted effect of over 65% in size
# Target sequence (P80244 whole entry, looked up): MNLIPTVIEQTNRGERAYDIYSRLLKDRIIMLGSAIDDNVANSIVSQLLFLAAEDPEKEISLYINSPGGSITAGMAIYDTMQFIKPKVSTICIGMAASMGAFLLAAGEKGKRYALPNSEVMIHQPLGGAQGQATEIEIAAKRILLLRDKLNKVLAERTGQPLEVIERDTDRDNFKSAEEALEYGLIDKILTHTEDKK
#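 FRET quenching reversal measured ClpP activation: 10 microg/mL B. subtilis ClpP at pH 8 with the FRET-FV decapeptide, read at 430 nm after 320 nm excitation. The 20-min minus 0-min signal was scaled between DMSO/no-enzyme wells and ADEP (5.8 microM final).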
# VP16 counter – inhibits Gal4-VP16 luciferase reporter, ROR gamma counter-screen; Potency, µM (top dose mostly 53.6 µM), inactives show at the top dose activity, negative = inhibition, hits mostly inhibitors; Drosophila S2 Gal4-VP16 UAS-luciferase, luminescence, 20 h; hit rate 3.5% among 310,000;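 further: Gal4-VP16 expression switched on by copper sulfate through the metallothionein promoter; on the % scale 0 is the no-effect control and ±100 the full control effect; nearly all actives have a fitted effect of over 50% in size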
# Epigenetic reg – epigenetic control regulation, reporter derepression; murine LDR cells, GFP reporter derepression, 30 h; Potency, µM (highest dose often 53.9 µM), inactives show top-dose GFP activation, usual class: activators; hit rate 0.2% among 280,000; AID 1865; further: % of control where 0% means no effect; nearly all actives have a fitted effect of over 60% in size
#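 Derepression of a silenced CMV-GFP reporter in murine LDR cells is scored by enumerating GFP-positive cells with a laser-scanning microplate cytometer after 30 hours of treatment at 37 C.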
# * marks the source's active call; other numbers are inactive results; ? = inconclusive; · = no result shown; [ ] = remark or other dose. Sampled rows, rich in hits. Any-hit rate of the full collection: about 8.1%. Unless noted, the call rests on the fitted dose curve; in most records, active means well fitted curve in the direction sought with a large enough effect; inconclusive means small, poorly fitted or top-dose-only effect, or another doubt; inactive means no such curve, though single readings can be large; an effect the other way counts as inactive or inconclusive. Potency means the concentration at half of the fitted maximal effect.
SMILES,Sfp PPTase inh,PINK1 expr mod,RORg inh,ClpP mod,VP16 counter,Epigenetic reg
CC1=CC(=NOC(=O)c2cccc([N+](=O)[O-])c2)C=C(C)C1=O,5%,?,?,-2%,?,?
Cc1cc(C)n2c(SCc3ccccc3Cl)nnc2n1,0%,0%,10%,-5%,24%,-7%
CC(C)N(C(=O)Cn1cc(SCC(=O)Nc2ccccc2C(F)(F)F)c2ccccc21)C(C)C,·,-1%,·,-1%,·,7%
Cc1ccc(-n2nc3c(=O)n(CC(=O)NCCc4ccc(Cl)cc4)nc(C)c3c2C)cc1,-30%,0%,44%,2%,13µM*,·
COc1ccc(C)cc1/C=C/C(=O)N1CCN(S(=O)(=O)c2cccs2)CC1,·,2%,·,0%,·,·
O=C1c2ccc(O)c(O)c2C(=O)c2c(O)ccc(O)c21,-56%,·,?,·,?,0%
Cc1c(Cl)cccc1NC(=S)NCCCN(C)C,-20%,-1%,-12%,-1%,-9%,0%
Cc1cc(C)cc(C(=O)NC(=S)Nc2ccc(Cc3ccncc3)cc2)c1,-9%,5%,7.9µM*,-2%,?,-3%
Cc1cc(CC(C)CC(C)(C)C)n(O)c(=O)c1 (stereo not drawn),23%,2%,1.1µM*,0%,3.2µM*,·
Cc1ccc(N2CN(CCC3=CCCCC3)CNC2=S)cc1,2%,0%,0.56µM*,1%,6.3µM*,1%
CO[C@H]1[C@H](NC(=O)c2ccsc2)c2ccccc2C12CCN(Cc1cccc3ncccc13)CC2,·,1%,·,·,·,·
CCc1ccc(S(=O)(=O)/N=C2\C=C(Nc3ccc(O)cc3)C(=O)c3ccccc32)cc1,-11%,-1%,10µM*,·,11µM*,·
CC1(C)Cc2c(c(-c3ccco3)nc3sc4c(NCCN5CCOCC5)ncnc4c23)CO1,-4%,3%,?,·,?,4%
Cc1cn2c(=O)c(S(=O)(=O)NC(C)c3ccccc3)c(C)nc2s1 (stereo not drawn),·,1%,·,32µM*,·,-3%
CCCCN(CCCC)C1=C(C(=O)c2ccccc2)N(CC)S(=O)(=O)c2ccccc21,·,-4%,·,1%,·,-1%
COc1cccc(-c2nc(S(=O)(=O)c3ccc(C)cc3)c(N3CCCCC3)o2)c1,·,1%,·,-26%,·,-1%
O=C(Nc1cc(Cl)cc(Cl)c1)C1CCC(=O)N1Cc1ccccc1Cl (stereo not drawn),18%,3%,?,0%,16µM*,0%
O=C(Cc1ccccc1)NC1c2ccccc2-c2ccccc21,79µM*,10%,1%,·,-20%,1%
O=C(NCC(O)CO)c1ccc2[nH]c3ccccc3c2c1 (stereo not drawn),18%,-2%,6%,28µM*,-14%,-2%
CC(C)CCNC(=O)C1CCN(S(=O)(=O)c2ccc(-n3cnnn3)cc2)CC1,-14%,2%,16%,32µM*,2%,·
CCC(=O)N1CCc2cc(S(=O)(=O)Nc3cc(C)ccc3OC)ccc21,·,3%,·,-1%,·,1%
CCCC(=O)C1=C(O)C(c2cccc(Oc3ccccc3)c2)CCC1=O (stereo not drawn),17%,0%,13µM*,-4%,?,-2%
O=c1oc2cc(O)ccc2cc1-c1nc(-c2ccc(Cl)c(Cl)c2)cs1,·,9%,·,-13%,·,7.9µM*
Cc1ccc(C(=O)N2CCOCC2)cc1S(=O)(=O)N1CCOCC1,22%,3%,-17%,-5%,2%,·
COc1cccc2sc(N(C)c3ccccc3)nc12,71µM*,1%,?,2%,16%,3%
SMILES,Sfp PPTase inh,PINK1 expr mod,RORg inh,ClpP mod,VP16 counter,Epigenetic reg
Cc1ccc(S(=O)(=O)N2CCOCC2)cc1C(=O)NC1CCCC1,22%,2%,-27%,?,24%,·
O=C(Nc1ccccc1)C(Cl)C(=O)c1ccccc1 (stereo not drawn),14µM*,1%,?,0%,?,·
c1ccc2c(c1)NCCS2,89µM*,-1%,14%,·,-4%,0%
O=C(Cc1ccc(Cl)cc1Cl)Nc1ccncc1,9%,9%,?,-1%,5.6µM*,·
COC(=O)c1ccc(NC(=O)C(c2ccccc2)N2Cc3ccccc3C2=O)cc1 (stereo not drawn),·,-6%,·,-4%,·,-1%
O=C(O)c1ccc(-c2c3nc(c(-c4ccc(C(=O)O)cc4)c4ccc([n-]4)c(-c4ccc(C(=O)O)cc4)c4nc(c(-c5ccc(C(=O)O)cc5)c5ccc2[n-]5)C=C4)C=C3)cc1.[Mn+3],-23%,·,-17%,·,4%,·
CCOc1ccc(-c2nc(Cn3c(=O)cc(C)c4c(C)nn(-c5ccc(C)cc5)c43)c(C)o2)cc1,·,-1%,·,1%,·,1%
Cc1nn(C)c(C(=O)NC(=S)Nc2ccccc2Br)c1Cl,?,3%,8.9µM*,1%,14µM*,·
O=C(CSc1nnc2scc(-c3ccccc3)n12)N1CCN(Cc2ccccc2)CC1,-3%,1%,8.9µM*,-2%,-8%,0%
COc1cccc(O)c1CN1CCC2(CC1)c1ccccc1[C@@H](NC(=O)c1ccsc1)[C@@H]2OC,·,-1%,·,·,·,·
O=C(NC(=S)Nc1ccccc1)c1ccc(Br)o1,3%,5%,3.2µM*,1%,0%,0%
COC(=O)c1ccc(NN=Nc2ccc(C)cc2)cc1,-17%,1%,15%,-1%,-1%,0%
CCCN1C(=O)c2ccccc2NC1c1cc(OC)c(OC)c(OC)c1 (stereo not drawn),2%,0%,?,18µM*,-5%,-1%
COC(=O)c1ccc2c(=O)n(Cc3ccco3)c(SCC(=O)Nc3cc(C)on3)nc2c1,?,1%,3%,-1%,-4%,?
CCCCC(=O)Nc1cccc(-c2cn3ccccc3n2)c1,-1%,·,-36%,28µM*,-28%,0%
CCCC(=O)NC(c1ccc(N(C)C)cc1)c1ccc2cccnc2c1O (stereo not drawn),18%,0%,2.5µM*,·,2.8µM*,·
O=C(N/N=C/c1cc(Br)ccc1O)Nc1ccccc1,10%,8%,2.5µM*,-2%,11µM*,4%
O=C(NCCCNC(=O)c1ccc(Cl)cc1Cl)c1ccco1,16%,0%,-3%,·,1%,·
Cc1cc(C)c(NC(=O)/C(=C/c2ccco2)c2ccccc2)c(C)c1,35µM*,2%,6%,-1%,5%,-3%
Cc1ncc2c(c1CNC(=O)c1cncs1)CCN(C(=O)c1csc(-c3cccs3)n1)C2,·,1%,·,·,·,·
